6 compounds from PubChem BioAssay (EPA / NIEHS) can be followed below.

Read-out in experiment [1]: Low-density lipoprotein receptor (LDLR), LDLR (gene 3949)
Kind of experiment: BSK_CASM3C_LDLR: BioMAP Diversity Plus: CASM3C Assay for Low-density lipoprotein receptor (LDLR) Biomarker Activity (AID 2283045).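 Note: LDLR protein level on the cell surface quantified by ELISA.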 The following applies: primary human coronary artery smooth muscle cells; actives raise or lower the signal.

Read-out in experiment [2]: Monocyte Chemoattractant Protein-1 (MCP1), CCL2 (gene 6347)
Kind of experiment: BSK_CASM3C_MCP1: BioMAP Diversity Plus: CASM3C Assay for Monocyte Chemoattractant Protein-1 (MCP1) Biomarker Activity (AID 2283046).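 Note: MCP-1 level quantified by ELISA 24 h after dosing.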 The following applies: primary human coronary artery smooth muscle cells; actives raise or lower the signal.

The nature of experiment [3]: BSK_CASM3C_Proliferation: Cell Proliferation Assessment in the BioMAP Diversity Plus: CASM3C Assay (AID 2283047).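 Note: sulforhodamine B total protein stain as relative cell number at 560 nm; sub-confluent cells exposed 48 h before staining; fitted both ways against DMSO so gain or loss of cell number.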 To be noted: primary human coronary artery smooth muscle cells.
Read-out in experiment [4]: Monokine induced gamma interferon (MIG), CXCL9 (gene 4283)
Kind of experiment: BSK_CASM3C_MIG: BioMAP Diversity Plus: CASM3C Assay for Monokine induced gamma interferon (MIG) Biomarker Activity (AID 2283048).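 Note: MIG protein level measured by ELISA.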 The following applies: primary human coronary artery smooth muscle cells; actives raise or lower the signal.

Read-out in experiment [5]: serum amyloid A (SAA), SAA1 (gene 6288)
Kind of experiment: BSK_CASM3C_SAA: BioMAP Diversity Plus: CASM3C Assay for serum amyloid A (SAA) Biomarker Activity (AID 2283049).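 Note: SAA protein level quantified by ELISA.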 The following applies: primary human coronary artery smooth muscle cells; actives raise or lower the signal.

Experiment [6] in a line: BSK_CASM3C_SRB: Viability Assessment in the BioMAP Diversity Plus: CASM3C Assay (AID 2283050).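 Note: total protein by SRB staining as cytotoxicity measure in parallel cultures.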 The following applies: primary human coronary artery smooth muscle cells.
Read-out in experiment [7]: Thrombomodulin, THBD (gene 7056)
Nature of the experiment: BSK_CASM3C_Thrombomodulin: BioMAP Diversity Plus: CASM3C Assay for Thrombomodulin Biomarker Activity (AID 2283051).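 Note: thrombomodulin protein level measured by ELISA 24 h after dosing.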 The following applies: primary human coronary artery smooth muscle cells; actives raise or lower the signal.

Read-out in experiment [8]: Tissue Factor, F3 (gene 2152)
Nature of the experiment: BSK_CASM3C_TissueFactor: BioMAP Diversity Plus: CASM3C Assay for Tissue Factor Biomarker Activity (AID 2283052).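 Note: cell surface tissue factor protein level read by ELISA.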 To be noted: primary human coronary artery smooth muscle cells; actives raise or lower the signal.

Read-out in experiment [9]: Interferon-gamma inducible Protein 10 (IP10), CXCL10 (gene 3627)
Kind of experiment: BSK_hDFCGF_IP10: BioMAP Diversity Plus: hDFCGF Assay for Interferon-gamma inducible Protein 10 (IP10) Biomarker Activity (AID 2283053). The following applies: primary human foreskin fibroblasts; actives raise or lower the signal. The method in brief: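 Human foreskin fibroblast primary cells (hDFCGF system) were dosed with chemical and assayed at 24 h; IP-10 measured by ELISA. Activity fitted bidirectionally relative to DMSO negative control as baseline.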

Read-out in experiment [10]: Urokinase-type plasminogen activator receptor (uPAR), PLAUR (gene 5329)
Nature of the experiment: BSK_CASM3C_uPAR: BioMAP Diversity Plus: CASM3C Assay for Urokinase-type plasminogen activator receptor (uPAR) Biomarker Activity (AID 2283054).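 Note: cell-surface uPAR protein level quantified by ELISA.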 To be noted: primary human coronary artery smooth muscle cells; actives raise or lower the signal.

Read-out in experiment [11]: Vascular cell adhesion molecule 1 (VCAM1), VCAM1 (gene 7412)
Nature of the experiment: BSK_CASM3C_VCAM1: BioMAP Diversity Plus: CASM3C Assay for Vascular cell adhesion molecule 1 (VCAM1) Biomarker Activity (AID 2283055).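 Note: VCAM-1 protein level quantified by ELISA on the cells.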 To be noted: primary human coronary artery smooth muscle cells; actives raise or lower the signal.

Read-out in experiment [12]: Collagen III, COL3A1 (gene 1281)
Kind of experiment: BSK_hDFCGF_CollagenIII: BioMAP Diversity Plus: hDFCGF Assay for Collagen III Biomarker Activity (AID 2283056). The following applies: primary human foreskin fibroblasts; actives raise or lower the signal. The method in brief:
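Response relative to DMSO, fitted in both directions, reflects ELISA-measured collagen III in human primary skin fibroblasts 24 h after compound addition.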

Read-out in experiment [13]: Epidermal growth factor receptor (EGFR), EGFR (gene 1956)
Kind of experiment: BSK_hDFCGF_EGFR: BioMAP Diversity Plus: hDFCGF Assay for Epidermal growth factor receptor (EGFR) Biomarker Activity (AID 2283057). To be noted: primary human foreskin fibroblasts; actives raise or lower the signal. The method in brief:
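Primary human foreskin fibroblasts were exposed to compound for 24 h, after which cell-surface EGFR was quantified by ELISA. Activity was fitted bidirectionally against the DMSO negative control as baseline.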

Read-out in experiment [14]: Interleukin-8 (IL8), CXCL8 (gene 3576)
Kind of experiment: BSK_hDFCGF_IL8: BioMAP Diversity Plus: hDFCGF Assay for Interleukin-8 (IL8) Biomarker Activity (AID 2283058). To be noted: primary human foreskin fibroblasts; actives raise or lower the signal. The method in brief: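 Fibroblast monolayers (human foreskin, hDFCGF) received test chemical for 24 h before ELISA detection of IL-8; either increases or decreases relative to DMSO count as activity.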

Experiment [15] in a line: BSK_hDFCGF_Proliferation: Cell Proliferation Assessment in the BioMAP Diversity Plus: hDFCGF Assay (AID 2283059).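 Note: curves fitted for both rise and fall of signal versus DMSO baseline.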 The following applies: primary human foreskin fibroblasts. The method in brief:
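Total protein read at 560 nm after 0.1% SRB staining of TCA-fixed human skin fibroblasts, […]. Activity is fitted in both directions relative to DMSO as baseline.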

Read-out in experiment [16]: Macrophage colony-stimulating factor (MCSF), CSF1 (gene 1435)
Nature of the experiment: BSK_hDFCGF_MCSF: BioMAP Diversity Plus: hDFCGF Assay for Macrophage colony-stimulating factor (MCSF) Biomarker Activity (AID 2283060). To be noted: primary human foreskin fibroblasts; actives raise or lower the signal. The method in brief: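 fibroblasts (human foreskin, primary), 24 h post-dose; M-CSF by ELISA; bidirectional fit, DMSO = baseline.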

The nature of experiment [17]: BSK_hDFCGF_SRB: Viability Assessment in the BioMAP Diversity Plus: hDFCGF Assay (AID 2283061).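 Note: cells exposed to compound for 24 h before the read.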 The following applies: primary human foreskin fibroblasts. The method in brief:
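SRB-based viability read on primary human skin fibroblasts at 24 h: TCA fixation, 0.1% dye, 560 nm. Gain or loss of signal is fitted against the DMSO negative control.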

Read-out in experiment [18]: TIMP metallopeptidase inhibitor 1 (TIMP1), TIMP1 (gene 7076)
Kind of experiment: BSK_hDFCGF_TIMP1: BioMAP Diversity Plus: hDFCGF Assay for TIMP metallopeptidase inhibitor 1 (TIMP1) Biomarker Activity (AID 2283062). The following applies: primary human foreskin fibroblasts; actives raise or lower the signal. The method in brief: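 Bidirectional curve fitting against DMSO baseline yielded this endpoint, based on ELISA detection of TIMP-1 in primary human foreskin fibroblasts exposed to compound for 24 h.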

Read-out in experiment [19]: Monokine induced gamma interferon (MIG), CXCL9 (gene 4283)
Kind of experiment: BSK_hDFCGF_MIG: BioMAP Diversity Plus: hDFCGF Assay for Monokine induced gamma interferon (MIG) Biomarker Activity (AID 2283063). The following applies: primary human foreskin fibroblasts; actives raise or lower the signal. The method in brief: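 Endpoint derived by bidirectional fitting relative to DMSO; MIG quantified via ELISA in primary human foreskin fibroblasts harvested 24 h after dosing.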

Read-out in experiment [20]: Matrix Metallopeptidase 1 (MMP1), MMP1 (gene 4312)
Nature of the experiment: BSK_hDFCGF_MMP1: BioMAP Diversity Plus: hDFCGF Assay for Matrix Metallopeptidase 1 (MMP1) Biomarker Activity (AID 2283064). The following applies: primary human foreskin fibroblasts; actives raise or lower the signal. The method in brief:
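hDFCGF primary fibroblasts (human foreskin); chemical added; 24 h; MMP1 by ELISA; bidirectional fit vs DMSO.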

Structures are written as SMILES. Calls of active or inactive are those of the source. Rule for the calls: active = hit-call score of the fitted dose curve at least 0.9, where 1 is the maximum; inactive = score below 0.9.

The term AC50 denotes the concentration at which the activity in the assay is half-maximal.

With `Oc1ccc(O)cc1`, the outcome in experiment [1], in experiment [2], in experiment [4], in [5], in experiment [6] and in experiment [8] was inactive. Moreover, the result in experiment [10] and in [13] was inactive. For the same compound, the AC50 was 25.7 µM (active) in experiment [3]; 10.7 µM (active) in [7]; 20.6 µM (active) in [9]; 9.44 µM (active) in experiment [11]; 20 µM (active) in experiment [12]; 31.5 µM (active) in experiment [14]. The half-maximal activity concentration (AC50) is 0.465 µM (active) in experiment [15]; 11.6 µM (active) in experiment [16]; 12 µM (active) in experiment [17]; 13.4 µM (active) in experiment [18]; 18.7 µM (active) in [19]; 33 µM (active) in [20].
`COC(=O)CCCC(=O)OC`: the outcome in experiment [1], in [2], in [3], in experiment [4], in experiment [5] and in [6] was inactive. The outcome in [7], in [8], in experiment [9], in experiment [10], in experiment [11] and in experiment [12] was inactive. For the same compound, the outcome in experiment [13], in experiment [14], in experiment [15], in experiment [16], in experiment [17] and in experiment [18] was inactive. Also, the outcome in [19] and in experiment [20] was inactive.
For the compound `CC(C)c1cccc(C(C)C)c1NC(=O)NS(=O)(=O)c1cc(C(C)(C)O)co1`, the outcome in experiment [1], in experiment [2], in experiment [3], in experiment [4], in experiment [5] and in [6] was inactive. In addition, the outcome in experiment [7], in [8], in experiment [9], in experiment [10], in experiment [11] and in experiment [12] was inactive. Further, the result in experiment [13], in experiment [14], in experiment [15], in [16], in experiment [17] and in experiment [18] was inactive. Further, the result in experiment [19] and in experiment [20] was inactive.
Consider `CC(C)OC(=O)C(C)(C)Oc1ccc(C(=O)c2ccc(Cl)cc2)cc1`, for which the AC50 was 20 µM (active) in experiment [1]; 11 µM (active) in experiment [7]; 12.9 µM (active) in [9]; 5.38 µM (active) in experiment [10]; 5 µM (active) in experiment [11]; 8.9 µM (active) in experiment [12]. Besides, in experiment [15], the half-maximal activity concentration (AC50) is 26.4 µM (active). In addition, the outcome in [2], in experiment [3], in [4], in [5], in [6] and in [8] was inactive. In addition, the outcome in [13], in [14], in [16], in [17], in [18] and in experiment [19] was inactive. Also, the result in [20] was inactive.
Turning to `N[C@@H](Cc1c[nH]c2ccccc12)C(=O)O`, the result in [1], in [2], in [3], in experiment [4], in experiment [5] and in experiment [6] was inactive. Further, the result in experiment [7], in experiment [8], in experiment [9], in experiment [10], in [11] and in [12] was inactive. The outcome in [13], in [14], in experiment [15], in experiment [16], in [17] and in experiment [18] was inactive. Further, the result in experiment [19] and in experiment [20] was inactive.
As to `O=C1OC(c2ccc(O)cc2)(c2ccc(O)cc2)c2ccccc21`, the result in experiment [1], in [2], in experiment [4], in experiment [5], in experiment [6] and in experiment [7] was inactive. The result in [8], in experiment [9], in [10], in experiment [11], in experiment [14] and in experiment [16] was inactive. Further, the outcome in experiment [17], in [18], in experiment [19] and in experiment [20] was inactive. The half-maximal activity concentration (AC50) in experiment [3] is 28.2 µM (active); in [12] it was 30.2 µM (active); in experiment [13], 20 µM (active); in experiment [15], 28 µM (active).
